High-throughput results: PubChem BioAssay, National Center for Advancing Translational Sciences (NCATS)
A selection: hits, their analogues and other compounds. The true share with any hit is near 0.97%.
Mm-Cpn inhibitor = inhibitors of Methanococcus maripaludis chaperonin TRiC (MmCpn). 330,000 compounds, 0.031% hits. Potency, µM (titrated, usually from 76.9 µM), for inactives: at the highest dose activity, negative = inhibition, usual class: inhibitors. purified Mm-Cpn ATPase, ADP Transcreener TR-FRET; also: potency is read from the fitted curve at half-maximal effect; % is scaled to controls: 0 for no effect and ±100 for the full control effect; nearly all actives have a fitted effect of over 80% in size
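Eu-cryptate anti-ADP/ADP-d2 competition gives a ratio inversely related to ADP. Enzyme at 25 nM was pre-exposed to compound for 10 min, then given 10 uM ATP for 30 min, 37°C throughout.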
Akt phos inh = inhibitors of Akt phosphorylation; Neuro2A IGF-stimulated pAkt S473 HTRF, 20 min; hits give low values; activity change, % for hits at 50 µM; 360,000 compounds, 0.32% hits; AID 651550; in the data active = activity change below about -80%; inconclusive = mostly about -51% to -80%; also: % is scaled to controls: 0 for no effect and ±100 for the full control effect
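Single-point screen (50 µM final compound) in Neuro2A cells stimulated 20 min with 6 nM IGF at 37 deg C. After lysis, Ser473-phosphorylated Akt read by HTRF (ex 330 nm, em 615/665 nm) as the 665/615 ratio.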
Epigenetic reg = regulators of epigenetic silencing causing reporter derepression in mouse cells | murine LDR cells, GFP reporter derepression, 30 h | Potency, µM (top dose mostly 53.9 µM), for the others: at the highest dose GFP activation, most hits filed as activators | 280,000 compounds, 0.2% hits; also: potency is read from the fitted curve at half-maximal effect; % of control where 0% means no effect; nearly all actives have a fitted effect of over 60% in size
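Derepression of a silenced CMV-GFP reporter in murine LDR cells is scored by enumerating GFP-positive cells with a laser-scanning microplate cytometer after 30 hours of treatment at 37 C.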
CCT chaperon mod = cytosolic chaperonin activity modulation. purified chaperonin ATPase assay, HTRF ADP detection, 30 min. activity change, % (test concentration not listed), hits read low. 360,000 compounds, 0.3% hits. AID 651819; in the data active = activity change below about -30%; also: % is scaled to controls: 0 for no effect and ±100 for the full control effect
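TRiC at 40 or 20 nM final (batch-dependent) in 30 mM Tris pH 7.4, 100 mM KCl, 5 mM MgCl2, 1 mM DTT, with compound at single 76 uM and 10 uM ATP, 30 min at 37 deg C. ADP detected by HTRF Transcreener, 665/615 ratio.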
uPA generation = blocks generation of uPA at the cell surface; 330,000 compounds, 0.31% hits; cell surface uPA generation assay, qHTS; Potency, µM (top dose mostly 38.3 µM), for inactives: top-dose activity change, negative = inhibition, most hits filed as inhibitors; AID 540303; active = well fitted inhibition curve with a large enough effect; inconclusive = small, poorly fitted or top-dose-only effect; inactive = no such curve, though single readings can be large or run the other way; tested in mouse RAW 264.7 cells; also: potency is read from the fitted curve at half-maximal effect; % is scaled to controls: 0 for no effect and ±100 for the full control effect; nearly all actives have a fitted effect of over 55% in size
MBNL1 CUG block = blocks human MBNL1 binding to CUG repeat RNA; Q9NR56; TR-FRET MBNL1-His/biotin-(CUG)12 binding, 665/545 ratio; Potency, µM (highest dose often 57.5 µM), without a hit: at the top dose activity change, negative = inhibition, most hits filed as inhibitors; 280,000 compounds, 0.036% hits; AID 2675; active = well fitted inhibition curve with a large enough effect in the signal ratio, with a control signal flat, not every such curve was filed as active; inconclusive = small, poorly fitted or top-dose-only effect, or effect the other way, or a change in a side signal; inactive = no such curve, though single readings can be large or run the other way; the % refers to the signal ratio; also: potency is read from the fitted curve at half-maximal effect; % is scaled to controls: 0 for no effect and ±100 for the full control effect
Target sequence (Q9NR56 whole entry, looked up): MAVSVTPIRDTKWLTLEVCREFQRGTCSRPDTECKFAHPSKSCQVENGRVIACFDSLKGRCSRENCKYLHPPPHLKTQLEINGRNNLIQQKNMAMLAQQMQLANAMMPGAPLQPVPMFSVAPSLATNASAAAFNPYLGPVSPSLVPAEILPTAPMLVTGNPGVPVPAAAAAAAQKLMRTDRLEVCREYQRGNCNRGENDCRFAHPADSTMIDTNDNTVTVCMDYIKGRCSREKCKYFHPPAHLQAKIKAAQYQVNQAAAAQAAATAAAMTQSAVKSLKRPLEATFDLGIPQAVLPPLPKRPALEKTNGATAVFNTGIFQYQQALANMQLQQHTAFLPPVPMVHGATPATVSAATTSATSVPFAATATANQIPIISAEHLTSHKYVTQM
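Ratiometric TR-FRET (665 over 545 nm, excitation 340 nm) tracks disruption of MBNL1-His/biotin-(CUG)12 complex after 60 min at room temperature, with compounds at 92 nM to 58 uM final.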
Numbers without * were called inactive. Unless noted, calls follow the shape of the dose curve; as a rule, active = well fitted curve in the direction sought with a large enough effect; inconclusive = small, poorly fitted or top-dose-only effect, or another doubt; inactive = no such curve, though single readings can be large; an effect the other way counts as inactive or inconclusive.

Results for COc1ccc(Nc2cc(O)c3ncccc3c2)cc1 ?
Mm-Cpn inhibitor: -2%

How did OC(COc1ccccc1Br)CN1CCNCC1 (stereo not given) do in these assays?
Mm-Cpn inhibitor: -1%; Akt phos inh: inactive; CCT chaperon mod: 2; uPA generation: -1%; MBNL1 CUG block: -4%

Results for CC1CCCC(NC(=O)COC(=O)c2ccc([N+](=O)[O-])o2)C1C (stereo not given) ?
Mm-Cpn inhibitor: 1%; Akt phos inh: inactive; CCT chaperon mod: -64*; uPA generation: 1%

Results for COc1ccc(N(CC(=O)Nc2nccs2)S(=O)(=O)c2c(C)[nH]c(=O)[nH]c2=O)cc1 ?
Mm-Cpn inhibitor: 2%; Akt phos inh: inactive; Epigenetic reg: 4%; CCT chaperon mod: -37*; uPA generation: 5%; MBNL1 CUG block: -20%

How did CCOC(=O)c1ccc(N)cc1 do in these assays?
Mm-Cpn inhibitor: -2%; Akt phos inh: inactive; Epigenetic reg: -1%; CCT chaperon mod: 0; uPA generation: 17%

What do the screens show for `Cc1cccc(-c2cccc(NC(=O)C3CCCN(C(=O)c4csc(C)n4)C3)c2)c1` (stereo not given)?
Mm-Cpn inhibitor: 0%; Akt phos inh: inactive; CCT chaperon mod: 2; uPA generation: inconclusive; MBNL1 CUG block: -10%

What do the screens show for `Nc1c(C(=O)Nc2ccc(S(=O)(=O)N3CCCC3)cc2)sc2nc3cc4c(cc3cc12)CCC4`?
Mm-Cpn inhibitor: -1%; Akt phos inh: inactive; Epigenetic reg: 3.5µM*; CCT chaperon mod: 3; uPA generation: -14%; MBNL1 CUG block: 4%

Results for COC(=O)c1cc(=O)nc2sc3cc(OC)ccc3n12 ?
Mm-Cpn inhibitor: -4%; Akt phos inh: -114%*; Epigenetic reg: -1%; CCT chaperon mod: 2; uPA generation: -3%; MBNL1 CUG block: -5%

What do the screens show for `CCCCN(CCCNC(=O)c1cc(Nc2cccc(SC)c2)nc2ccccc12)Cc1ccccc1`?
Epigenetic reg: 35µM*

What do the screens show for `Cc1ccc(C(=O)OC2OC(=O)C(Cl)=C2N2CCOCC2)cc1` (stereo not given)?
Mm-Cpn inhibitor: 3%; Akt phos inh: inactive; Epigenetic reg: -3%; CCT chaperon mod: -50*; uPA generation: -3%; MBNL1 CUG block: -8%

How did CCOc1ccccc1CNCc1cccn1-c1nnc(N2CCN(c3ccccc3)CC2)s1 do in these assays?
Epigenetic reg: 0%

Results for Cn1cccc1/C=C1\SC(=Nc2ccc(O)cc2)NC1=O ?
Mm-Cpn inhibitor: -1%; Akt phos inh: inactive; Epigenetic reg: inconclusive; CCT chaperon mod: -4; uPA generation: inconclusive; MBNL1 CUG block: inconclusive

How did CC(C)(C)C1CCc2onc(C(=O)Nc3cccc(O)c3)c2C1 (stereo not given) do in these assays?
Mm-Cpn inhibitor: -4%; Epigenetic reg: 0%; MBNL1 CUG block: 4%

What do the screens show for `O=C(NCc1ccccc1)c1cc(-c2cccc(O)c2)on1`?
Mm-Cpn inhibitor: 4%; Akt phos inh: inactive; Epigenetic reg: 1%; CCT chaperon mod: 0; uPA generation: 2.8µM*; MBNL1 CUG block: 9%

How did Cc1cc(C)n(CC(O)COCc2ccccc2)n1 (stereo not given) do in these assays?
Mm-Cpn inhibitor: 1%; Akt phos inh: inactive; Epigenetic reg: 10µM*; CCT chaperon mod: 1; uPA generation: 3%; MBNL1 CUG block: 6%

Results for Cc1cc(C[n+]2ccsc2N)c2ncccc2c1 ?
Mm-Cpn inhibitor: 40µM*; Akt phos inh: inactive; Epigenetic reg: -3%; CCT chaperon mod: 2; uPA generation: -14%; MBNL1 CUG block: 5%

How did CCCCC(=O)NC(c1cccs1)c1cc(Cl)c2cccnc2c1O (stereo not given) do in these assays?
Mm-Cpn inhibitor: -4%; Akt phos inh: inactive; Epigenetic reg: inconclusive; CCT chaperon mod: 1; uPA generation: inconclusive; MBNL1 CUG block: 23%

Results for C[C@H]1CN([C@@H](C)CO)C(=O)c2cccc(NC(=O)c3nc4ccccc4s3)c2O[C@H]1CN(C)C(=O)Nc1ccc(F)cc1 ?
Mm-Cpn inhibitor: 1%; Akt phos inh: inactive; CCT chaperon mod: -4; uPA generation: inconclusive

How did CCN1C(=O)CC(N2CCC(Nc3ccc(OC)cc3)CC2)C1=O (stereo not given) do in these assays?
Mm-Cpn inhibitor: 0%; Akt phos inh: -106%*; Epigenetic reg: 1%; CCT chaperon mod: 0; uPA generation: 4%; MBNL1 CUG block: -6%

What do the screens show for `O=C(Cc1ccccc1)NCCC1=CCCCC1`?
Mm-Cpn inhibitor: -1%; Akt phos inh: inactive; Epigenetic reg: 0%; CCT chaperon mod: 1; uPA generation: 12%; MBNL1 CUG block: 18%

What do the screens show for `CC(C)c1ccc(NC2CCCN(C(=O)CCN3CCCC3=O)C2)cc1` (stereo not given)?
Mm-Cpn inhibitor: -6%; Akt phos inh: inactive; CCT chaperon mod: -34*; uPA generation: 1%; MBNL1 CUG block: -3%

Results for COC(=O)C1CC(c2ccc(Cl)cc2)=NO1 (stereo not given) ?
Mm-Cpn inhibitor: -5%; Akt phos inh: inactive; Epigenetic reg: 0%; CCT chaperon mod: 0; uPA generation: -9%

How did CC1=C(C(=O)N(C)C)CC(CC(=O)NC(c2ccccc2)c2ccccc2)C(=O)N1Cc1ccc(F)cc1 (stereo not given) do in these assays?
Akt phos inh: inactive; CCT chaperon mod: -1

Results for Cc1ccc(C)c(NC(=O)c2cc3ccccn3n2)c1 ?
Mm-Cpn inhibitor: -2%; Akt phos inh: inactive; Epigenetic reg: -1%; CCT chaperon mod: -6; uPA generation: -25%; MBNL1 CUG block: inconclusive

How did COc1ccc(CN2C(=O)c3cccnc3C2Nc2ccc(OC)c(Cl)c2)cc1 (stereo not given) do in these assays?
Mm-Cpn inhibitor: -11%; Akt phos inh: inactive; Epigenetic reg: -1%; CCT chaperon mod: -71*; MBNL1 CUG block: -4%

Results for CCOC(=O)c1c(S(=O)(=O)N2CCCCCC2)c(C)n(C)c1C ?
Mm-Cpn inhibitor: 2%; Akt phos inh: inactive; CCT chaperon mod: 0; uPA generation: 5%; MBNL1 CUG block: -5%
